# Reference: publication PMC7819943, “Rice protein-binding microarrays: a tool to detect cis-acting elements near promoter regions in rice”
# In all, about 39,000 sequences were measured (“fluorescence intensity (a.u.)”: median about 4,300, highest 2% from about 39,000 on). The entries come from a sample that favours the highest values as a whole.
# Target: T1, OsSMF1 (Oryza sativa, UniProt Q6ZLB0 1-436)
# T1 sequence: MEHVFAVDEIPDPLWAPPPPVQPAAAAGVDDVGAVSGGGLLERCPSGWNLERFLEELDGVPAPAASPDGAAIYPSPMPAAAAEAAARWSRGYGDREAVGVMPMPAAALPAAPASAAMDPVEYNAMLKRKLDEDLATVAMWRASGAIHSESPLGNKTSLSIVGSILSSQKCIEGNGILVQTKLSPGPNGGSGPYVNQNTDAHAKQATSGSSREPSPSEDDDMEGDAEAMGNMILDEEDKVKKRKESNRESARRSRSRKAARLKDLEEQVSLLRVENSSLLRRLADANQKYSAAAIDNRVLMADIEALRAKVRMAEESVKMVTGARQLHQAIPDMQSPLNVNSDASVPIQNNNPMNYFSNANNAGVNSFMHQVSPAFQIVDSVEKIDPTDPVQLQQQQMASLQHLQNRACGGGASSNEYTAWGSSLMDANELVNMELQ
# Experiment: protein-binding microarray (RPBM); PBS, 2% BSA, 51.3 ng/ul salmon testes DNA, 50 uM zinc acetate, 200 nM TF, 25 C, 1 h; high values mean tight binding
# Conditions: protein: recombinant; tags: N-terminal polyhistidine and DsRed monomer fusion (pET32a); chain copies: 2; label: CyDye5-dUTP incorporated in the synthesized complementary strand; 3' TTTTT single-stranded linker to array surface; dsDNA, one strand shown
# In short: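 Polyhistidine-tagged DsRed fusions of transcription factors, joined at the N-terminus, were expressed in E. coli BL21-CodonPlus and isolated on Ni–NTA. They were incubated at 200 nM for 1 h at 25 °C on a custom Agilent array, double-stranded and BSA-blocked, in PBS with 2% BSA, salmon testes DNA and 50 µM zinc acetate. The binding signal is per-feature fluorescence intensity (arbitrary units) read on an Axon 4000B scanner after washing.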
row,Sequence,binding signal
1,GCGTGGTGCTGGTCTCCAAGGATCCCGACAACATCCGCGACGGAGTCACCTAGTGCAG,5380 fluorescence intensity (a.u.)
2,ATTTGGGATGTCTTTATCTCATCCAATTAATCCACGGATACGGAGTCACCTAGTGCAG,49200 fluorescence intensity (a.u.)
3,TTTACTGTAGCACCACATTGTCAAATTATGACGTAATTAGCGGAGTCACCTAGTGCAG,5440 fluorescence intensity (a.u.)
4,CACACTGAGTCAGCTGCCACGTCGGATAAAACCGGAGTCACGGAGTCACCTAGTGCAG,10500 fluorescence intensity (a.u.)
5,ATCGTCGTCGCCGCCGCCTCCCATGTCGTTGCTGTCGCCGCGGAGTCACCTAGTGCAG,3240 fluorescence intensity (a.u.)
6,ACCCGCGCGCCGGCCGCGTCATCGACGACATCGTGCGTACCGGAGTCACCTAGTGCAG,3920 fluorescence intensity (a.u.)
7,CCTGCATGCGTGGCTGCGCTCACTGTCGTTATTTGCTTTACGGAGTCACCTAGTGCAG,5080 fluorescence intensity (a.u.)
8,ATTGTTGACACTATGACTTTCTTACTTTGACCGCAATTTTCGGAGTCACCTAGTGCAG,3720 fluorescence intensity (a.u.)
9,TCACCTCCACCACCGTTGACGATGACACGCGGTGCGTCGCCGGAGTCACCTAGTGCAG,4250 fluorescence intensity (a.u.)
10,TGTGGTGGCGAGCGGCACGGAGGCGGGGCGGTGGAGGGAGCGGAGTCACCTAGTGCAG,3980 fluorescence intensity (a.u.)
11,CTCCGTGATCGTCATGTCAAGACGCAAAATAAAGAGCAATCGGAGTCACCTAGTGCAG,33400 fluorescence intensity (a.u.)
12,TTGCCGGTACTTTGGTACGTCATCCGTGTATAAGTCGGTTCGGAGTCACCTAGTGCAG,5840 fluorescence intensity (a.u.)
13,TGCCACCGTGGCGGCCGGGCCGATCCCCTAGCTGACGTGGCGGAGTCACCTAGTGCAG,41900 fluorescence intensity (a.u.)
14,TTAAATTTGAAACAGTTTGACTTTGACCAGTCAAAGTCTTCGGAGTCACCTAGTGCAG,8060 fluorescence intensity (a.u.)
15,TCCCGTCTCGGCTCCTTGCGCCATCGTCGACAGGGGAGGGCGGAGTCACCTAGTGCAG,3540 fluorescence intensity (a.u.)
16,ATCTGCTTTGTGAGGCACATGAAGCTGGAGATATCTGTCACGGAGTCACCTAGTGCAG,4740 fluorescence intensity (a.u.)
17,TCGAGCCGGTAGATGTCTCAGCTAGTGCTTTATCTGTTCGCGGAGTCACCTAGTGCAG,3180 fluorescence intensity (a.u.)
18,CTGCGCCATCCACGCCAAGCGCGTCACCATCATGCCCAAGCGGAGTCACCTAGTGCAG,6140 fluorescence intensity (a.u.)
19,CCCAACTGTTCTTTCCGTCACGTCACGCACAAGTCAAAATCGGAGTCACCTAGTGCAG,5230 fluorescence intensity (a.u.)
20,AGAGGGGAGGAAGAAGGAAGGAGAGATGGGTCCGACATGTCGGAGTCACCTAGTGCAG,26900 fluorescence intensity (a.u.)
21,CGGCACCACCAGTTGTCCGGCATGCGATGTGGTACCGAGACGGAGTCACCTAGTGCAG,49300 fluorescence intensity (a.u.)

row,Sequence,binding signal
1,GAGAAAGGAACAACTACAAAAGACACACATATATACTATGCGGAGTCACCTAGTGCAG,39400 fluorescence intensity (a.u.)
2,TGCATGTACGATACTGGAGCTGATCCTCGCCATCATATCCCGGAGTCACCTAGTGCAG,3160 fluorescence intensity (a.u.)
3,CAAAAGGACCATGGTGTGTGGATGACATGACTAGTGAGGCCGGAGTCACCTAGTGCAG,4650 fluorescence intensity (a.u.)
4,GAAGTGCCACGTAAGCACCACATCAATGCCACGTCAGATGCGGAGTCACCTAGTGCAG,38800 fluorescence intensity (a.u.)
5,GTAAATTTCATAAAATCCCACGTATTATGATTCAAATTGCCGGAGTCACCTAGTGCAG,5110 fluorescence intensity (a.u.)
6,CGTGCACGTGTTCACCGGAGGTGCTCGTCAGCAAAGCAGGCGGAGTCACCTAGTGCAG,6000 fluorescence intensity (a.u.)
7,AAACTAGCCACGTTGGCGCCACGTCAGCCAAAACCGCCTTCGGAGTCACCTAGTGCAG,33700 fluorescence intensity (a.u.)
8,CTCTCCTCCTTTCTTCTCCAAGTCAACAGTTCCTACGCTACGGAGTCACCTAGTGCAG,3360 fluorescence intensity (a.u.)
9,GGGTGATTGAATCCTTGTCATCTAGTGTAAGGCATCTTTCCGGAGTCACCTAGTGCAG,4510 fluorescence intensity (a.u.)
10,ACCGCATCACATCAAGCATCCACCAACCAACCCAACAACACGGAGTCACCTAGTGCAG,3910 fluorescence intensity (a.u.)
11,ACCAAATGACATGACTCACTTAGATCCTAATAGGACATCCCGGAGTCACCTAGTGCAG,4400 fluorescence intensity (a.u.)
12,ACAAACTTCCAACTTTTCTATCACATCGTTCCAATTTCAACGGAGTCACCTAGTGCAG,22100 fluorescence intensity (a.u.)
13,CGGAGTGGCCAGCGTGGTGACAAGCGCGACGTGGCGGCTTCGGAGTCACCTAGTGCAG,6830 fluorescence intensity (a.u.)
14,TAGCTCGTACTCCTACATCGTAGCCACCGCGCCTCCCATGCGGAGTCACCTAGTGCAG,3640 fluorescence intensity (a.u.)
15,AGCACCACGGTCAATGCCACGTATGTGCCACGTCATCCAACGGAGTCACCTAGTGCAG,46600 fluorescence intensity (a.u.)
16,CCGCGTCCGTACTCTCTAGCCTGCGGGTAAGCAACGAACTCGGAGTCACCTAGTGCAG,45200 fluorescence intensity (a.u.)
17,AGGTAATGTATCATAAAACTATAGATTTAACACTAAATTTCGGAGTCACCTAGTGCAG,53000 fluorescence intensity (a.u.)
18,TTATGTTTGAATTTAAGTTTTGAGTTTTGTTGCGTGCGCACGGAGTCACCTAGTGCAG,28800 fluorescence intensity (a.u.)
19,AAGAATTAAAGAAGCCTTTATAAGAAGAGAAGGCCAAGCTCGGAGTCACCTAGTGCAG,60800 fluorescence intensity (a.u.)
20,GCAAAATGTCAGGCCGACACAACCCGTCATACTCTTCATGCGGAGTCACCTAGTGCAG,3480 fluorescence intensity (a.u.)
21,TTTTCAATTGTACATTGAGTCATTGACAATGCACAATTTACGGAGTCACCTAGTGCAG,3680 fluorescence intensity (a.u.)
